Experimental data published in ChEMBL document CHEMBL3988442, “University of Dundee, Small-Polar-MMV Screening Library” (2021).
Screen size: about 48,000 compounds; about 13,000 (27%) showed an effect of 50% or more. The list shows a part of the results.

Each compound was assayed on Wolbachia pipientis (assay: Anti-Wolbachia Cell-Based Screen). Conditions: 5 µM.
Format: functional
Set-up: scale not given: in the data most compounds retested in dose-response had high values

Structure (SMILES) | Percent Effect [%]
CCN(Cc1ccoc1)c1ncc(S(N)(=O)=O)s1 | -17.75
Cc1cccc(CN2CCCC3(CCN(CC4CCCO4)CC3)C2)n1.O=C(O)C(F)(F)F.O=C(O)C(F)(F)F (configuration not stated) | 92.13
Cc1ccsc1CN(CCN(C)C)C(=O)c1cc2ccccc2[nH]1 | -9.122
CC(=O)N(Cc1noc(C)n1)C1CCN(Cc2ccccn2)C1 (configuration not stated) | 104.4
O=C([C@H]1CCCO1)N1CCC2(CC1)Cc1ccccc1CNC2=O | -31.67
CN(C)Cc1ccnc(NS(=O)(=O)CCc2ccccc2)c1 | -12.88
CCN(CC)S(=O)(=O)N1CCC(c2nccn2Cc2ccccn2)CC1 | 1.2
CC(C)n1cc(CN2CCCN(C(=O)c3cccn3C)CC2)cn1 | 7.673
CC(NC(=O)N1CCC2(C1)OCCO2)c1ccc(F)cc1Cl (configuration not stated) | -14.1
CCC(=O)N1CCC2(CC1)CC(N1CCOCC1)c1cc(C)ccc12.O=C(O)C(F)(F)F (configuration not stated) | 0.6162
COc1ccccc1C1(O)CCCN(C(=O)c2cnc(SC)nc2)C1 (configuration not stated) | 97.81
CS(=O)(=O)N1CCC(Oc2ccc(C(=O)NCCC(N)=O)cc2Cl)CC1 | -24.14
COc1cc(C)nc(N2CCN(C(=O)CNC(C)(C)C)CC2)n1 | -7.081
O=C1CO[C@@H]2CN(S(=O)(=O)c3ccccc3F)C[C@H]2N1 | 96.68
CC(C)N1C(=O)CC(NC(=O)c2cc(Cl)sc2Cl)C1=O (configuration not stated) | -12.95
CCc1cn[nH]c1C1CCCN(C(=O)c2noc(C)c2COC)C1 (configuration not stated) | -6.588
Cc1cccc(CC(=O)N2CCCC(c3n[nH]c4nccnc34)C2)c1 (configuration not stated) | 102.4
O=C(c1ccnnc1)N1C[C@@H](OCC2CCOCC2)[C@H]2OCCC[C@H]21 | -2.354
CCO[C@@H]1CC[C@H]2[C@H]1OCCN2C(=O)c1ccc(OC)c(F)c1 | -22.06
CC(C)(C)OC(=O)N1CCN(C(=O)c2sccc2C2CC2)CC1 | -2.417
CC(=O)N1CCCC(C(=O)N2CCC(=Cc3cccc(F)c3)CC2)C1 (configuration not stated) | 11.44
C1CCC(OCCN2CCN(CCOC3CCCCC3)CC2)CC1 | 16.33
CC(C)N(C)Cc1ncn2c1CN(C(=O)C1CCCO1)CCC2 (configuration not stated) | 102
Cc1nc(C(F)(F)F)nc(N2CCC(O)(C(=O)O)CC2)c1C | -14.39
CCCN1CCN(Cc2nc3ccccc3[nH]2)[C@H]2CS(=O)(=O)C[C@H]21 | -8.969
Cc1noc(C)c1CN1CCc2ncc(CN3CCCC3)n2CC1.O=C(O)C(F)(F)F.O=C(O)C(F)(F)F | -7.49
CNC(=O)C1CCCCN1C(=O)CCn1cnc2sccc2c1=O (configuration not stated) | 2.602
